This is an account of results in PubChem BioAssay (NCI).

“And” between values parts separate entries of the source, which are not always exact repeats. Identical values can stand only once. This is part of a sample that, as a whole, favours compounds with a hit. Of some 83,000 tested, about 20% had one in any assay.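 Interpretation: 100, growth as untreated; towards 0, rising growth inhibition; 0, no net growth; 0 to -100, cell death. Compounds scoring below 10 were considered active.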 The source made the active and inactive calls. Where a SMILES comes first, the peptide text is derived from it. The star is where a group is joined. Trt = c1ccc(C(c2ccccc2)(c2ccccc2)*)cc1; Cbz = O=C(OCc1ccccc1)*

The test system of one experiment is PC-3 prostate. In words: NCI-60 one-dose screen, 48 h (100 = growth as untreated, 0 = no growth, -100 = all killed). The note with it: 10 µM. As to the method:
Growth inhibition of the PC-3 human tumor cell line is measured as a screen for anti-cancer activity. Cells are grown in 96 well plates and exposed to the test compound for 48 hours. Compounds are tested at a single concentration, which is 10^-5 M for most compounds. The reported endpoint is percent growth (GI% or GIPRCNT), where numbers from 0 - 100% represent growth inhibition, and numbers from -100% - 0 represent cell death. For example, a value of 40 represents 60% growth inhibition. A value of 0 means no net growth occurred over the course of the experiment. A value of -40 indicates 40% of cells at the beginning of the experiment died by the end of the experiment. A value of -100 means all cells are dead at the end of the experiment.
NCI-60 Human Tumor Cell Lines Screen was performed using the standard one-dose NCI protocol, which is described in more detail at https://dtp.cancer.gov/discovery_development/nci-60/default.htm.
Compounds with GIPRCNT values below 10 were considered active. Activity score was based on GIPRCNT using the following formula: […]
Score is 0 for GIPRCNT values of 100 or above, 50 for GIPRCNT values of 0, and 100 for GIPRCNT values of -100.
Take `COc1ccc(-c2cscc2N)cc1`: the growth is 98.4% (inactive). Same read-out and setting: the figure for `CN(C)C(=O)c1ccc(SC(=S)NCc2ccccc2)cc1` is 97.1% (inactive). On the same count and under the same terms, the figure for `O=C(O)c1c(Cl)c(Cl)c(Cl)c(Cl)c1-c1c2cc(I)c(=O)c(I)c-2oc2c(I)c(O)c(I)cc12` is 116% (inactive) and 82.8% (inactive) and 34% (inactive).

Staying with this experiment, now noted: 10 µM unless noted.
As for `CCCCCCCCCCCCCCCCOP(=O)([O-])OCC[N+](C)(C)C`, the growth was -22.1% (active).

For `Oc1c(Br)c(Br)c(O)c(Br)c1Br`, the growth is 105% (inactive). For the molecule `CCN(CC)CC(C)(C)C(=O)/C=C/c1ccc(Cl)c(Cl)c1`, the growth is -33.8% (active).

As to `COC(=O)Nc1nc2ccc(C(=O)c3ccccc3)cc2[nH]1`, the growth is 30.5% (inactive) and 18.6% (inactive) and 16.7% (inactive). The same measure, in the same setting: the figure for `Cc1cc2nc(CS)[nH]c2cc1C` is 87.4% (inactive); for `CNc1ccc2c(c1)c1ccccc1n2C` it is 96% (inactive). On the same count and under the same terms, in the case of `S=C(NCCNC(=S)[S][Sn]([c]1ccccc1)([c]1ccccc1)[c]1ccccc1)[S][Sn]([c]1ccccc1)([c]1ccccc1)[c]1ccccc1` it was -82.5% (active); in that of `CCCCCCCCCCCCCCNCc1ccccc1`, 81.7% (inactive). The same measure, in the same setting: in the case of `O=C1N[C@H]2[C@H](CS[C@H]2CCCCC(=O)N(CCP(c2ccccc2)c2ccccc2)CCP(c2ccccc2)c2ccccc2)N1` it was 71.7% (inactive); in that of `Nc1nc(N)c2nc(CNc3ccc(C(=O)NC(CCC(=O)O)C(=O)O)cc3)cnc2n1` (stereo not given), 43.3% (inactive) and 26.6% (inactive). In the case of `O=Nc1ccccc1N=O`, the growth was 83.9% (inactive). The same measure, in the same setting: the figure for `O=C(/C=C/c1cccc(Cl)c1)c1ccccc1` is 96% (inactive) and 88.8% (inactive); for `CCCCCCCCCCCCCCCCCCOP(=O)([O-])OC1CC[N+](C)(C)CC1` it is -50.8% (active) and -75.1% (active); for `CC1=CC(O)C2CC1C2(C)C` (stereo not given) it is 94.9% (inactive) and 86.4% (inactive).

As for `O=C(Nc1cccc(Br)c1)Oc1ccc(Cl)c2cccnc12`, the growth was 20.2% [100 µM] (inactive). On the same count and under the same terms, the figure for `Oc1c(Br)cc(Cl)cc1C(c1cc(Cl)cc(Br)c1O)C(Cl)(Cl)Cl` is 1.63% (active); for `O=C1OCc2cccc3cccc1c23` it is 89.5% (inactive).

In the case of `CC1OC2CC(=O)OC2C2=C1C(=O)c1c(O)cccc1C2=O` (stereo not given), the growth was -35.3% (active). Consider `O=C(O)C1C2CC3C(OC(=O)C31)C2Br` (stereo not given), for which the growth was 90.4% (inactive) and 105% (inactive). The same measure, in the same setting: the figure for `Oc1c(Cl)cc(Cl)c2cccnc12` is 50.5% (inactive) and 30.9% (inactive). Still for that read-out and setting: in the case of `Cc1ccc(NS(=O)(=O)c2ccc(C)cc2)cc1` it was 97.7% (inactive) and 94% (inactive); in that of `CNc1ccc(N)cc1`, 96.4% (inactive). On the same count and under the same terms, in the case of `Cc1ccc2c(ccc3c[n+]4c5ccccc5ccc4n32)c1` it was 8.46% (active); in that of `COc1ccccc1/C=C\C(=O)c1ccccc1`, 61.8% (inactive); in that of `COC(=O)C(CSC(c1ccccc1)(c1ccccc1)c1ccccc1)NC(=O)C(CC(N)=O)NC(=O)OCc1ccccc1` (stereo not drawn) (Cbz-Asn-Cys(Trt)-OMe; configuration not given here), 36.9% (inactive). For `NC1=CC(=O)c2ccccc2C1=O`, the growth was 55.6% (inactive). On the same count and under the same terms, in the case of `O[C@H]1[C@H]2c3cc4c(cc3CN3CCC(=C[C@@H]1O)[C@H]23)OCO4` it was 34.2% (inactive); in that of `CC(=O)C(=Cc1ccc(C=C(C(C)=O)C(C)=O)cc1)C(C)=O`, 2.43% (active). Same read-out and setting: in the case of `O=C(O)c1ccc2c3c(ncnc13)-c1ccccc1C2=O` it was 55.5% (inactive); in that of `COc1ccccc1OC(=O)Oc1ccccc1OC`, 102% (inactive) and 81.8% (inactive); in that of `N#CSCc1ccc(Cl)c(CSC#N)c1`, 25.5% (inactive). Still for that read-out and setting: the figure for `COc1cc(/C=C(/C)C[N+](=O)[O-])ccc1O` is 93.8% (inactive); for `CCC(CC)COC(=O)c1ccc(O)c(O)c1` it is 33.8% (inactive); for `Cc1cc(C(C)(CC(C)C)c2ccc(O)c(C)c2)ccc1O` it is 93.2% (inactive).

The same experiment, now with this note: 100 µM.
Consider `COc1ccc(-c2cscc2N)cc1`, for which the growth was 41.4% (inactive). Still for that read-out and setting: in the case of `CN(C)C(=O)c1ccc(SC(=S)NCc2ccccc2)cc1` it was 17.6% (inactive); in that of `O=C(O)c1c(Cl)c(Cl)c(Cl)c(Cl)c1-c1c2cc(I)c(=O)c(I)c-2oc2c(I)c(O)c(I)cc12`, -7.17% (active).
